“And” between values parts separate entries of the source, which are not always exact repeats. Identical values can stand only once. Out of some 16,000 compounds screened, about 2,600 (16%) were called active. Not shown: some 20% with an inconclusive outcome. The list is a sample of the results. Values without a mark were called inactive. Calls follow the shape of the dose curve; as a rule, active = well fitted curve in the direction sought with a large enough effect; inconclusive = small, poorly fitted or top-dose-only effect, or effect the other way; inactive = no such curve, though single readings can be large or run the other way.
Target: Cytochrome P450 2D6 (Homo sapiens) (UniProt P10635)
Sequence (P10635 whole entry, looked up): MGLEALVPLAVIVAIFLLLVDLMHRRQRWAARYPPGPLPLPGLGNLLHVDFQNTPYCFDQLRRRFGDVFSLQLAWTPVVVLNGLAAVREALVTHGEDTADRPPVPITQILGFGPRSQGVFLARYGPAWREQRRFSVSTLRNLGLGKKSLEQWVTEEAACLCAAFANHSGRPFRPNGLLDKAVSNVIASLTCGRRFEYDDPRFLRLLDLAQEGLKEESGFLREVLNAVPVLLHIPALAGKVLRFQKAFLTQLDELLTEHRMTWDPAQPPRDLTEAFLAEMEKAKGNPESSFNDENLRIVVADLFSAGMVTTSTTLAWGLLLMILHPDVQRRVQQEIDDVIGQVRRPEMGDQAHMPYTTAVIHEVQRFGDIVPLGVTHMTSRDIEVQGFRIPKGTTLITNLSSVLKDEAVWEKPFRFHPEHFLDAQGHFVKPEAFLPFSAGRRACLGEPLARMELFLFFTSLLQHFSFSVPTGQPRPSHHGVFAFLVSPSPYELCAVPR
Assay: Cytochrome panel assay with activity outcomes
Settings: recombinant CYP, pro-luciferin dealkylation, luminescence, p450-cyp2d6; series mostly up to 57.1 µM; activity, negative = inhibition: at the top concentration
% is scaled to controls: 0 for no effect and ±100 for the full control effect.

Row | SMILES | activity, negative = inhibition | AC50
1 | Cc1ccc(NC(=O)CCC(=O)NNC(=O)c2cccs2)c(C)c1 | -9.16% | 
2 | Fc1ccc2c(c1)C(c1ccncc1)=NNC(c1ccc(Cl)cc1)=N2 |  | 0.398 µM (active)
3 | C[N+](C)(C)CCCSc1nc2ccccc2[nH]1 | 11.4% [at 11.4 µM] | 
4 | CCc1nnc(NC(=O)C2CCN(C(=O)NC3CCCCC3)CC2)s1 | 35.1% | 
5 | Cc1ccc(S(=O)(=O)N[C@H]2COC(=O)[C@@H](Cc3ccccc3)NC(=O)[C@@H](C)COC(=O)C/C=C\[C@@H]2C)cc1 | -0.453% [at 11.4 µM] and -0.419% [at 11.4 µM] | 
6 | N#CCCn1cc(/C=N/O)c(-c2ccc(Cl)cc2)n1 | -23.4% | 
7 | COc1ccc2[nH]cc(CCNc3ncncc3-c3ccccc3OC)c2c1 |  | 1.26 µM (active)
8 | CCOC(=O)c1cc(NC(=O)c2ccc(OC)cc2)c(=O)oc1-c1ccccc1 | -16.4% | 
9 | Cc1ccccc1-c1cc(NCCN2CCOCC2)ncn1 | -12% | 
10 | O=C(O)CSc1nc2ccccc2[nH]1 | 9.25% [at 11.4 µM] | 
11 | CCCOc1ccc(C2C(=O)N(C3CCCCC3)CC(=O)N2C2CC2)cc1OC (centres undefined) | -0.0714% | 
12 | COc1ccc(O[C@H]2C=C[C@@H](c3ccccc3)O[C@H]2COC(=O)CC/C(C)=N\O[C@@H](C)CN2CCCc3nc(C)c(C)cc32)cc1 |  | 3.16 µM (active)
13 | CC(C)(CCc1nc2ccccc2[nH]1)C(=O)O | -1.31% [at 11.4 µM] | 
14 | Cc1c(N(C)C)c(=O)n(-c2ccccc2)n1C | 1.13% [at 25.6 µM] | 
15 | CN(C)C[C@H]1CCC2=C(C1=O)C(c1ccc(Cl)c(Cl)c1)C1=C(CC[C@H](CN(C)C)C1=O)O2 | -12.4% [at 11.4 µM] | 
16 | O=C(O)C[C@H](S)C(=O)O | -2.12% [at 11.4 µM] | 
17 | CCCNC(=O)OC[C@@H]1O[C@H](CCO/N=C(\C)CCC(=O)OC[C@@H]2O[C@H](c3ccccc3)C=C[C@@H]2Oc2ccc(OC)cc2)C=C[C@@H]1Oc1ccc(OC)cc1 | 5.63% [at 11.4 µM] | 
18 | COc1ccc(Oc2nc3ccccc3nc2C(F)(F)F)cc1 | -2.66% | 
19 | Cc1ccccc1C(=O)Nc1ccc(C(=O)NNC(=O)CCCOc2ccc(Cl)cc2Cl)cc1 | -9.11% | 
20 | COCCn1c(=O)c(-c2cc(F)cc(F)c2)nc2cnc(Oc3cccc(Cl)c3)nc21 | -0.734% | 
21 | CC(C)NC(=O)/C(=N\O)c1ccccc1 | 10.4% | 
22 | O=C(Oc1ccccc1)N1CCC2(CC1)CCN(c1ccccc1)CC2 | -6.87% | 
23 | COc1cccc(Cn2c(=O)c(-c3cccs3)nc3cnc(N(C)C)nc32)c1 | -4.4% | 
24 | CSc1nc(-c2ccccc2)nn1C(=O)c1ccccc1 | -1.33% | 
25 | COCC(=O)N1CCC2(CC1)CN(Cc1ccccc1OC)C2 | -0.881% | 

Row | SMILES | activity, negative = inhibition | AC50
26 | Cc1ccc(OC(=O)N2CCOCC2)cc1 | 6.26% | 
27 | COc1cccc(-c2cc3nc(-c4ccccc4)cc(N4CCC5(CC4)OCCO5)n3n2)c1 | 6.39% | 
28 | COc1ccc(Oc2ncc3nc(-c4cc(F)cc(F)c4)c(=O)n(C)c3n2)cc1 | 5.83% | 
29 | C[N+]1(C)CCc2cc(O)c(O)cc2[C@H]1Cc1ccc(O)c(O)c1 | -2.15% [at 11.4 µM] | 
30 | C[C@@]12CCC(=O)C=C1CC[C@H]1[C@H]3CC[C@](O)(C(=O)CO)[C@]3(C)CC(=O)[C@@H]12 | -2.72% [at 25.6 µM] | 
31 | CSc1nc(C)c(CCOC(=O)c2cccc(C)c2)c(=O)[nH]1 | -2.28% | 
32 | COc1ccc(NC(=O)N2CC[C@@]3(CCCN(C(=O)c4cccn4C)C3)C2)cc1 | 13.3% | 
33 | CN(C)c1ccc(-c2nccc(Nc3ccc(F)cc3)n2)cc1 |  | 20 µM (active)
34 | c1ccc(-c2cccc(N3CC4(CCNCC4)C3)c2)cc1 |  | 20 µM (active)
35 | COc1ccc(NCc2nnc(SCc3ccccc3)n2-c2ccc(OC)cc2)cc1 | -28.7% | 
36 | OCCSCc1cc(Cl)cc(Cl)c1O | -5.19% [at 11.4 µM] | 
37 | Cc1ccc2nc(NC(=O)CSc3nc4c(c(=O)n3C)SC(C)C4)sc2c1 (centres undefined) | -9.43% | 
38 | COc1ccccc1CNc1ccnc(-c2cccc(C#N)c2)n1 |  | 25.1 µM (active)
39 | NCCNS(=O)(=O)c1ccc(N)cc1 | 1.63% [at 11.4 µM] | 
40 | O=C(O)[C@H]1CCCC[C@@H]1c1c2ccc(=O)c(O)c-2oc2c(O)c(O)ccc12 | -0.179% [at 11.4 µM] | 
41 | OC[C@@H]1O[C@@H](O)[C@H](N=Cc2ccc3c(c2)OCO3)[C@@H](O)[C@@H]1O | 0.161% [at 11.4 µM] | 
42 | Cc1cc2nc(C3CCCN(C(=O)NCc4ccccc4)C3)[nH]c2cc1C (centres undefined) |  | 5.01 µM (active)
43 | O=C1N=C(N2CCOCC2)S/C1=C\C=C/c1ccccc1 | -13.9% | 
44 | CN1CCN(c2ncnc3ccc(-c4ccc5c(c4)OCO5)cc23)CC1 |  | 0.251 µM (active)
45 | COc1cccc(Nc2ncc3ncc(=O)n(CCC#N)c3n2)c1 | -7.47% | 
46 | Cc1cc2ccccc2c(=O)n1CC(=O)NCC(=O)N1CCCC1 | 4.07% | 
47 | O=C(O)C1CCN(c2ncnc3ccc(-c4ccccc4C(F)(F)F)cc23)CC1 | -1.69% | 
48 | O=C(c1cnccn1)N1CCC2(CC1)CCN(c1ccccc1)CC2 | -5.31% | 
49 | COc1ccc(CCNC(=O)COc2ccc(S(=O)(=O)NC3CCCCC3)cc2Cl)cc1 |  | 15.8 µM (active)
50 | COc1ccccc1-c1cncnc1NCc1cccc(C)c1 |  | 20 µM (active)

Row | SMILES | activity, negative = inhibition | AC50
51 | O=c1c2ccccc2nc(SCc2ccccc2Cl)n1Cc1ccccc1 | -13.8% | 
52 | COC(=O)[C@@H]1C[C@H]1[C@@H](NC(=O)c1cnccn1)c1ccccc1 | -19.4% | 
53 | CC/C(O)=C(\C#N)c1nnc2n1CCCCC2 | -19.9% | 
54 | CCOc1ccc(NC(=S)N(Cc2ccc(Cl)cc2)Cc2ccco2)cc1 |  | 7.94 µM (active)
55 | NC[C@](O)(CS(=O)(=O)O)c1ccc(Cl)cc1 | 17.4% | 
56 | CC(=O)N/N=C/c1cc([N+](=O)[O-])ccc1OCCOc1ccccc1 |  | 0.0562 µM (active)
57 | O=C(/C=C/c1cccc([N+](=O)[O-])c1)NCCN1CCOCC1 | -0.0015% | 
58 | Nc1ncnc(N(c2ccccc2)C2CCCCC2)c1[N+](=O)[O-] | 19.7% | 
59 | CO[C@@H]1COC(=O)[C@H]2CCCN2C(=O)[C@@H](C)COC(=O)CCC[C@H]1C | 12% [at 11.4 µM] | 
60 | O=C1CC(c2ccc3c(c2)OCO3)Sc2nc3ccccc3n21 (centres undefined) |  | 8.91 µM (active)
61 | COc1ccccc1CNc1ncncc1-c1ccc2c(c1)OCO2 |  | 2.51 µM (active)
62 | C[C@@H](N)C(=O)O | 11.9% | 
63 | O=C(N/N=C/c1ccc2c(c1)OCO2)/C(=C/c1ccc2c(c1)OCO2)NC(=O)c1ccccc1 | -19.8% | 
64 | COc1ccc2c(c1OC)C(=O)O[C@@H]2[C@H]1c2c(cc3c(c2OC)OCO3)CCN1C | 0.746% | 
65 | Cc1c(OCC(F)(F)F)ccnc1CSc1nc2ccccc2[nH]1 |  | 0.398 µM (active)
66 | O=C(NCCCN1CCN(c2ccccc2F)CC1)C1CCC(=O)N1C1CCCCC1 (centres undefined) | -17.4% | 
67 | CC(=O)Nc1ccc(NC(=O)CC2Nc3cccc4cccc(c34)NC2=O)cc1 (centres undefined) | -14.1% | 
68 | COc1cccc(NC(=S)NN2CCN(C)CC2)c1 | -18.7% | 
69 | COc1ccc2c(c1)C(=O)N(c1ccccc1)C(=O)C2 | 6.59% | 
70 | C/C(=N\N=C1\NC(=O)CC(C(=O)O)S1)c1cccs1 (centres undefined) | -14.7% | 
71 | O=C(Nc1cccc(F)c1)N1CCC2(CC1)CCN(C(=O)c1cnccn1)CC2 | -1.26% | 
72 | CC1=C(C(=O)Nc2ccccc2)C(c2ccco2)NC(=S)N1 (centres undefined) | -19.7% | 
73 | CCCC(=O)N1CCN(c2ccc(NC(=O)c3ccc(OCC)c([N+](=O)[O-])c3)cc2)CC1 | 23.3% | 
74 | Cc1cccc(C(=O)NNC(=O)C(=O)NC(C)(C)C)c1 | 8.26% | 
75 | Cc1cc2c(ncn2Cc2ccccc2)c([N+](=O)[O-])c1C | 8.41% | 

Row | SMILES | activity, negative = inhibition | AC50
76 | CC1(C)Cc2ccccc2C(N/N=C/c2cccc(F)c2)=N1 |  | 11.2 µM (active)
77 | COc1cccc2c1OC[C@@H](CO)[C@H]2N(C)C(=O)Nc1ccc(Cl)cc1Cl |  | 3.55 µM (active)
78 | CC(C)NC(=O)c1ccccc1NC(=O)/C=C/c1ccc([N+](=O)[O-])cc1 | 2.09% | 
79 | CN(C)CCCN1CC(C(=O)O)CC1=O (centres undefined) | 19% | 
80 | c1ccc(CN2CCC3(CCCc4ccccc43)CC2)cc1 |  | 0.251 µM (active)
81 | CCN[C@@H]1C[C@H](C)S(=O)(=O)c2sc(S(N)(=O)=O)cc21 | 1.58% [at 25.6 µM] | 
82 | COCCn1c(C)cc(C2=NNC(=Nc3ccc(F)cc3)SC2)c1C |  | 7.94 µM (active)
83 | Cc1noc(C)c1-c1ccc2ncnc(NC3CCNCC3)c2c1 | -0.394% | 
84 | COC(=O)CCCC(=O)O | 8.35% [at 11.4 µM] | 
85 | CCCC(=O)Nc1nc2n(n1)C(c1ccccc1)CC(=O)N2 (centres undefined) | 22.6% | 
86 | Cc1ccc(/C=N/NC(=O)CSc2nc3ccccc3n2C)s1 |  | 7.08 µM (active)
87 | Cc1ccc(-n2c(-c3cc(C)n(C)n3)n[nH]c2=S)cc1 | -8.75% | 
88 | Cc1ccc(-c2ccnc(=S)[nH]2)cc1 | -14.8% | 
89 | CC(=O)NCCNc1ncncc1-c1ccccc1C(F)(F)F | -20.6% | 
90 | COc1ccc2[nH]cc(CCNc3ccnc(-c4cccc(NS(C)(=O)=O)c4)n3)c2c1 |  | 20 µM (active)
91 | O=C(O)c1ccccc1C(=O)NNc1ccc(Cl)cc1 | 11.1% | 
92 | CSc1cc2c(cc1C(F)(F)F)N(C(=O)Nc1cccnc1)CC2 |  | 31.6 µM (active)
93 | Cn1c(=O)c(-c2ccc(F)cc2)nc2cncnc21 | -4.46% | 
94 | O=C(O)CSc1cc(C(F)(F)F)nc(-c2ccccn2)n1 | -6.18% | 
95 | CCCNC(=O)OC[C@H]1O[C@@H](CCO/N=C2/[C@H]3O[C@@H]3[C@@H](O)[C@H]3[C@H]2CCn2c(=O)n(-c4ccccc4)c(=O)n23)C=C[C@@H]1Oc1ccc(OC)cc1 | 10.6% [at 11.4 µM] | 
96 | Cn1cccc1C(=O)N1CCC2(CC1)CN(c1cccc(-c3ccccc3)c1)C2 | -4.41% | 
97 | CC1(C)[C@@H]2CC[C@]1(C)[C@@H](OC(=O)/C=C\c1ccccc1)C2 | 2.99% [at 11.4 µM] | 
98 | CCOC(=O)CC(=O)CSc1nc(-c2cccnc2)cc(C)c1C#N | -8.95% | 
99 | Cn1c(=O)c2[nH]c([C@@H]3CC(=O)C[C@H](c4nc5c([nH]4)c(=O)n(C)c(=O)n5C)N3)nc2n(C)c1=O | -10.1% [at 11.4 µM] | 

Reference: PubChem BioAssay AID1851 (National Center for Advancing Translational Sciences (NCATS), 2009)
